Results on 63 compounds are retold here after ChEMBL document CHEMBL3988442, “University of Dundee, Small-Polar-MMV Screening Library” (2021).

SMILES strings stand for the structures. Out of some 48,000 compounds screened, about 13,000 (27%) showed an effect of 50% or more. The list shows a part of the results.

In this experiment the test system is Wolbachia pipientis. Briefly: Anti-Wolbachia Cell-Based Screen. Format: functional. The arrangement: scale not given: in the data most compounds retested in dose-response had high values. The conditions noted are these: 5 µM.
In the case of `COc1ccc2c(ccn2CCN)c1`, the “Percent Effect” value amounted to -4.94%. For `COCCN1CC=C(c2cccc(OC)c2)CC1` the value was -4.022%. For `Cc1nc(C)c(CC(=O)N2CCN(CC(C)C)CC2)c(=O)[nH]1` the value was -15.6%; for `CCOC(=O)CN1C[C@@H]2OCCN(c3ncc(F)cn3)[C@@H]2C1`, 86.46%. For the compound `c1cc(COC[C@@]23CCC[C@@H]2CN(C2CCOCC2)C3)ccn1`, the “Percent Effect” value is reported as 95.49%. For `CNC(=O)CN1CCO[C@H]2CN(CC3CC3)C[C@H]21.O=C(O)C(F)(F)F.O=C(O)C(F)(F)F` the value was 7.624%.

For the compound `COc1ccc(F)cc1C(=O)C1CCCN(Cc2ccc(C)s2)C1` (stereo not drawn), the “Percent Effect” value was -15.99%. For `CN(C[C@H]1CN2CC[C@H]1C[C@@H]2CNC(=O)c1ccco1)c1ccccc1` the value was -3.253%; for `COCCNC(=O)C[C@@H]1COC[C@H]2CN(Cc3cccnc3)C[C@@H]12`, 116.3%. For `O=C(N[C@H]1CN2CCC1CC2)c1cc(Cn2cnc3ccccc32)[nH]n1` the value was -21.06%; for `COCCN1CCN(S(=O)(=O)C2CC2)Cc2cccnc21`, 114%; for `CCOC(=O)[C@@H]1[C@@H](c2ccccc2)CN2CCN(C(C)=O)C[C@H]12`, 87.07%.

On to `Cc1nc(CN2C[C@@H]3OCCN(c4ncc(F)cn4)[C@@H]3C2)cs1`, for which the “Percent Effect” value is reported as -23.28%. For `CN(C)CCN1CCN(Cc2nccs2)Cc2cccnc21.O=C(O)C(F)(F)F.O=C(O)C(F)(F)F.O=C(O)C(F)(F)F` the value was 88.3%; for `CC(C)N(C)C(=O)C1CCC2(CCNCC2)O1.Cl` (stereo not drawn), -5.93%. For `O=C(O)C(F)(F)F.O=S(=O)(C1CC1)N1CCOC2(CCCN(Cc3ccccn3)C2)C1` (stereo not drawn) the value was 85.16%; for `Cn1ccnc1CN1CCN2C[C@H](Oc3cncnc3)C[C@H]2C1.O=C(O)C(F)(F)F.O=C(O)C(F)(F)F`, -0.7067%. For `CC(C)NC(=O)[C@H]1C[C@@H]2[C@@H](C1)OCCN2Cc1cccnc1.O=C(O)C(F)(F)F.O=C(O)C(F)(F)F` the value was 1.72%; for `COc1cccc(CNC(C)Cn2cccn2)c1OC.Cl` (stereo not drawn), 8.103%; for `COc1ccc(C2SCC(=O)Nc3ccsc32)cc1` (stereo not drawn), 24.55%. Take `CC(C)N(C)Cc1cncc2c1CCN(Cc1ccoc1)C2.Cl.Cl.Cl`: the “Percent Effect” value was found to be 91.96%. Regarding `O=C1[C@@H]2CCN(Cc3ccoc3)C[C@@H]2OCCN1c1cccnc1`, the “Percent Effect” value is 8.449%.

Take `O=C(O)C(F)(F)F.O=C(O)C(F)(F)F.c1ccc(CO[C@H]2CO[C@@]3(CCN(Cc4ccoc4)C3)C2)nc1`: the “Percent Effect” value was -0.8411%. `CC(C)N1CCc2c(CN(C)Cc3ccco3)cncc2C1.Cl.Cl.Cl`: the “Percent Effect” value is on record as 5.952%. Regarding `NC(=O)C1CN(C(=O)Cc2cccnc2)CCN(C2CCOCC2)C1` (stereo not drawn), the “Percent Effect” value was determined as 108.4%. The value for `O=C(NC[C@]12COC[C@H]1CN(Cc1cccnc1)C2)C1CCC1.O=C(O)C(F)(F)F.O=C(O)C(F)(F)F` was 96.22%; that for `CCN1C[C@H]2[C@@H](C1)N(c1ncc(F)cn1)CC[C@H]2OC.O=C(O)C(F)(F)F.O=C(O)C(F)(F)F` was 2.548%. The value for `O=C(O)C(F)(F)F.O=C(O)C(F)(F)F.O=C(O)C(F)(F)F.c1ccc(CN2CCOC3(CCN(c4ncccn4)CC3)C2)nc1` was -2.349%; that for `CC(C)(C)NC(=O)CNc1ccc(C#N)c(C(F)(F)F)c1` was 3.351%; that for `CCCN1CCN(C(=O)c2cncnc2C)[C@H]2CS(=O)(=O)C[C@H]21` was 18.46%. The value for `c1ccc(C(Cn2cnnc2)N2CCOCC2)nc1` (stereo not drawn) was 9.343%; that for `CN1CCc2nc3c(c(N)c2C1)CCCN3C` was 105.5%; that for `Cc1ccccc1CNC(Cn1cncn1)c1ccccc1` (stereo not drawn) was 16.93%. Regarding `Cc1ccc(-c2ccnc3cc(CC(=O)N4CCN(C)CC4)nn23)cc1`, the “Percent Effect” value amounted to 99.35%. The value for `O=C(O)C(F)(F)F.O=C(O)C(F)(F)F.O=C1CC2(CCN(Cc3ccccn3)C2)CN1c1cccnc1` (stereo not drawn) was 1.703%; that for `CN(C)Cc1cncc2c1CCN(Cc1cnn(C)c1)C2.Cl.Cl.Cl` was -9.802%. For `Cc1csc(C2(NCC(O)COC(C)C)CCCC2)n1` (stereo not drawn) the value was -1.656%; for `CN(C)[C@@H]1CN(C(=O)Cc2cccs2)[C@@H]2CCCO[C@H]12.O=C(O)C(F)(F)F`, 115.4%; for `CCN1CC2(CC1=O)CN(Cc1ccccn1)CCN(C(C)=O)C2.O=C(O)C(F)(F)F.O=C(O)C(F)(F)F` (stereo not drawn), 108.4%. As to `Fc1cnc(N2CCO[C@H]3CN(CC4CCCCC4)C[C@H]32)nc1.O=C(O)C(F)(F)F`, the “Percent Effect” value was determined as 110%.

In the case of `Cc1nc(C)c(C)c(N2CCC3(CCN(C)C3)C2)n1` (stereo not drawn), the “Percent Effect” value is recorded as -3%. The value for `O=C1[C@@H]2CCN(CC3CC3)C[C@@H]2OCCN1c1cccnc1` was -19.89%; that for `Cc1cc(C(F)(F)F)nc(N2CCN3CCCC3C2)n1` (stereo not drawn) was 105%; that for `Nc1ncccc1CN1C[C@H]2OC(=O)N(Cc3ccccn3)[C@H]2C1` was 0.5145%. Regarding `O=C(NCC1CC1)[C@H]1C[C@@H]2[C@@H](C1)OCCN2Cc1cccnc1.O=C(O)C(F)(F)F.O=C(O)C(F)(F)F`, the “Percent Effect” value was 13.71%. Consider `Cc1nc(CN2CCOC3(CCCC3)C2)no1`, for which the “Percent Effect” value is reported as 71.5%.

In the case of `O=C(Nc1cc(C(F)(F)F)c[nH]c1=O)C1CCCN1` (stereo not drawn), the “Percent Effect” value is recorded as 84.36%. The value for `Cc1cccc(CO[C@@H]2CC[C@H]3[C@H]2OCCN3Cc2ccoc2)n1` was 89.7%; that for `CC(C)CN1C(=O)CO[C@@H]2CNC[C@H]21` was -9.19%; that for `O=C(Nc1ccccc1)C1=NOC2(CCCNC2)C1` (stereo not drawn) was -15.15%. The value for `CCc1cc(CN(C)C(=O)CN2CC(Cc3ccccc3)CC2=O)on1` (stereo not drawn) was 4.825%.

As for `O=C(Cc1cccnc1)N1C[C@H]2CC[C@@H]1CN(Cc1ccc(F)cc1)C2`, the “Percent Effect” value is recorded as 4.977%. For `CCS(=O)(=O)NC[C@]12COC[C@H]1CN(Cc1cccnc1)C2.O=C(O)C(F)(F)F.O=C(O)C(F)(F)F` the value was -8.022%; for `O=C1NC[C@H]2CN(Cc3ccccn3)CCN12`, -1.346%; for `O=C(O)C(F)(F)F.O=C(O)C(F)(F)F.O=S(=O)(c1cccnc1)N1C[C@@H]2COC[C@]2(CN2CCOCC2)C1`, -9.184%. The value for `COc1cccc(CN2CCN3C(=O)NC[C@H]3C2)n1` was 7.899%. The value for `O=C1Nc2ccccc2CC12CCN(CCO)C2` (stereo not drawn) was -5.884%.

For `C[C@@H]1CN(C2CCOCC2)C[C@]12CCN(c1cccnc1)C2=O.O=C(O)C(F)(F)F.O=C(O)C(F)(F)F`, the “Percent Effect” value was 17.85%. For `COc1c(Br)cc(Br)cc1CNC(C)Cn1cccn1` (stereo not drawn) the value was 3.191%; for `CO[C@@H]1CCN(S(=O)(=O)N(C)C)[C@@H]2CN(Cc3ccncc3)C[C@@H]21.O=C(O)C(F)(F)F.O=C(O)C(F)(F)F`, 7.733%; for `Cc1oncc1C(=O)N1CC[C@H]2[C@H](C[C@@H](CN3CCCC3)N2C)C1.O=C(O)C(F)(F)F.O=C(O)C(F)(F)F`, 90.36%. `O=C(O)C(F)(F)F.O=C(O)C(F)(F)F.c1cncc(COCC2CC[C@H]3[C@H]2OCCN3Cc2ccoc2)c1` (stereo partly drawn): the “Percent Effect” value was found to be 109.4%. The value for `COCCO[C@H]1COCCN(C2CCN(C)CC2)C1` was -1.205%.
